Laboratory results taken from PubChem BioAssay (EPA / NIEHS).
The source made the active and inactive calls. The calls were made as follows: active = hit-call score of the fitted dose curve at least 0.9, where 1 is the maximum; inactive = score below 0.9.

Read-out: CD38, CD38 (gene 952)
Assay: BSK_SAg_CD38: BioMAP Diversity Plus: SAg Assay for CD38 Biomarker Activity (AID 2283087)
Details: primary human HUVEC with PBMC; actives raise or lower the signal
Experimental: BSK_SAg is a cell-based, multiplexed-readout assay that uses umbilical vein endothelium and peripheral blood mononuclear cells, a human vascular primary cell co-culture, with measurements taken at 24 hours after chemical dosing in a 96-well plate.BSK_SAg_CD38 is one of 10 assay component(s) measured or calculated from the BSK_SAg assay. It is designed to make measurements of enzyme-linked immunosorbent assay, a form of binding reporter, as detected with fluorescence intensity signals by Enzyme-linked immunosorbent assay technology.Data from the assay component BSK_SAg_CD38 was analyzed into 1 assay endpoint. This assay endpoint, BSK_SAg_CD38, was analyzed with bidirectional fitting relative to DMSO as the negative control and baseline of activity. Using a type of binding reporter, gain or loss-of-signal activity can be used to understand changes in the signaling as they relate to the gene CD38. Furthermore, this assay endpoint can be referred to as a primary readout, because this assay has produced multiple assay endpoints where this one serves a signaling function. To generalize the intended target to other relatable targets, this assay endpoint is annotated to the cytokine intended target family, where the subfamily is other cytokine.
The levels of cell surface (or secreted, indicated by the prefix "s") biomarker endpoints were measured by ELISA. Overt cytotoxicity to cells in confluent adherent cultures (all systems other than the BT system) was assessed by measuring total protein levels using sulforhodamine B (SRB) staining in parallel cultures at the time of biomarker measurements, indicated as SRB endpoints. For proliferation assays for adherent cell types, individual cell types are cultured at sub-confluence and relative cell numbers quantified by SRB staining at time points optimized for each system (48 h: 3C and CASM3C systems; 72 h: BT and HDF3CGF systems; 96 h: SAg system). SRB was performed by staining cells with 0.1% SRB after fixation with 10% TCA and reading wells at 560 nm.Viability and proliferation of PBMC (T cells) was quantified by Alamar Blue reduction for the SAg and BT systems. For PBMC viability (referred to as PBMC Cytotoxicity within the assay endpoint names), cells were plated (75,000/well in a 96-well plate) and then chemical samples added for 1 h before addition of activators, SEB and TSST-1 (20 ng/mL final concentration each). Cells were incubated for 90 h. Then, Alamar Blue (20 uL/well) (Invitrogen, Cat DAL1100) was added for 6 h, and the plates were read with a fluorescence microplate reader at 546/580 nm (excitation/emission). For PBMC proliferation, cells were plated and activated as above but incubated for only 16 h prior to addition of Alamar Blue. Plates were read after 6 h.

Row | SMILES | AC50 | outcome
1 | COc1cc(C(=O)NC2CCN(C)CC2)ccc1Nc1ncc2c(n1)N(C1CCCC1)CC(F)(F)C(=O)N2C | 11.6 µM (active) | 
2 | OC12N=C(c3ccccc3)SC1Cc1cc(Cl)ccc12 (stereo not given) |  | inactive
3 | CCCCCCCCOc1ccc(C(=O)c2ccccc2)c(O)c1 | 15.7 µM (active) | 
4 | O=C(OCCCCCCOC(=O)c1ccccc1)c1ccccc1 |  | inactive
5 | O=c1[nH]sc2ccccc12 | 8.45 µM (active) | 
6 | Clc1cc(Cl)c2c(c1)N=C1CCCCCN1C2 |  | inactive
7 | CCCCOC(=O)c1ccc(O)cc1 |  | inactive
8 | CC(C)(c1cc(Br)c(O)c(Br)c1)c1cc(Br)c(O)c(Br)c1 | 27.9 µM (active) | 
9 | CCOC(=O)O[C@H](C)OC(=O)c1ccc2c(c1)cc(C(=O)NC1CCN(C(C)C)CC1)n2Cc1cc(-c2ccc(Cl)s2)on1 | 7.17 µM (active) | 
10 | NCc1cccc(C2CCN(C(=O)c3ccc(C#Cc4ccccc4F)o3)CC2)c1 | 17.4 µM (active) | 
11 | CC[C@H](NC(=O)c1cc(F)ccc1NS(=O)(=O)c1cccc2cccnc12)c1ccccc1 |  | inactive
12 | CCCOC(=O)c1cc(O)c(O)c(O)c1 |  | inactive
13 | CCCCCCCCCC(=O)O |  | inactive
14 | Cc1cccc2ccccc12 |  | inactive
15 | CN(C[C@@H](CC[N+]12CCC(C3CCCCC3)(CC1)CC2)c1ccc(Cl)c(Cl)c1)C(=O)c1cc(C(F)(F)F)cc(C(F)(F)F)c1 | 13.3 µM (active) | 
16 | Cc1cc2c(cc1C(F)(F)F)N(C(=O)Nc1ccc(Oc3cccnc3C)nc1)CC2 | 7.33 µM (active) | 
17 | CC/C(=C(/CC)c1ccc(O)cc1)c1ccc(O)cc1 | 19 µM (active) | 
18 | COc1cccc([C@H](O)C2CCN(CCc3ccc(F)cc3)CC2)c1OC |  | inactive
19 | OCCO |  | inactive
20 | Cc1ccc(C(C)C)cc1 |  | inactive

Row | SMILES | AC50 | outcome
21 | Clc1ccccc1C(c1ccccc1)(c1ccccc1)n1ccnc1 | 25.9 µM (active) | 
22 | CCN(Cc1cccc(S(=O)(=O)O)c1)c1ccc(C(=C2C=CC(=[N+](CC)Cc3cccc(S(=O)(=O)O)c3)C=C2)c2ccccc2S(=O)(=O)[O-])cc1 |  | inactive
23 | CO[C@H]1/C=C/O[C@@]2(C)Oc3c(C)c(O)c4c(O)c(c(/C=N/N5CCN(C)CC5)c(O)c4c3C2=O)NC(=O)/C(C)=C\C=C\[C@H](C)[C@H](O)[C@@H](C)[C@@H](O)[C@@H](C)[C@H](OC(C)=O)[C@@H]1C |  | inactive
24 | CCCCCCCCCCCCO | 34.7 µM (active) | 
25 | CC(O)CC(C)(C)O (stereo not given) |  | inactive
26 | CCN(Cc1cccnc1)C(=O)c1cccc(Cl)c1[C@]1(C)C(=O)N(Cc2ccc(OC)cc2OC)c2ccc(Cl)cc21 | 8.35 µM (active) | 
27 | c1ccc2ccccc2c1 |  | inactive
28 | CCCC(=O)OCCC(C)C |  | inactive
29 | CCCCCCCCCCCC[N+](C)(C)C | 17.4 µM (active) | 
30 | NC(=O)c1nc(-c2cccc(-c3cc(F)ccc3OCC(F)(F)C(F)(F)F)c2)n[nH]1 | 29.5 µM (active) | 
31 | O=C(O)c1ccccc1-n1cc(C(=O)O)c(=O)c2cc(Nc3c(F)cc(F)cc3Cl)c(Cl)cc21 |  | inactive
32 | CCCCCCCCOC(=O)c1cc(O)c(O)c(O)c1 | 13.1 µM (active) | 
33 | Cc1ccc2oc(CN(Cc3ccccc3)C(=O)Nc3c(F)cc(F)cc3F)c(-c3ccc(Cl)cc3)c2c1 |  | inactive
34 | CC(C)(C)c1cc(/C=C2\SC(N)=NC2=O)cc(C(C)(C)C)c1O | 12.2 µM (active) | 
35 | CC(C)(O)c1ccc(CNC(=O)c2cccnc2Oc2ccc3nonc3c2)cc1 |  | inactive
36 | Cc1c2ccccc2c(C)c2c1ccc1ccccc12 | 28.6 µM (active) | 
37 | CCO[Si](CCCNC(N)=O)(OCC)OCC |  | inactive
38 | CC[C@@H]1C[C@H](N(Cc2cc(C(F)(F)F)cc(C(F)(F)F)c2)C(C)=O)c2cc(C(F)(F)F)ccc2N1C(=O)OC(C)C |  | inactive
39 | O=C(O)Cc1cc(I)c(Oc2ccc(O)c(I)c2)c(I)c1 |  | inactive
40 | CCCCCCCCCCCO |  | inactive
